According to the supplement of paper PMC7156485:
Values joined by “and” are separate entries in the source; they are usually repeats but may differ in a detail not shown here. Identical values can stand only once. ± gives the standard deviation of the averaged measurements.

Assays:
Settings in all cases: concentration: 10 µM; 24 h
HCC1569 [1] = assay: cell number relative to DMSO (% of DMSO); higher = more cells (less growth inhibition / toxicity)
In short: (§1)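 H1.0 nuclear intensity or cell number is expressed as percent of the plate control, with the median of replicates taken. HCC1569 and TDF cells were treated with compounds at 10 µM for 24 h at 37 °C, in triplicate, then fixed and immunostained for H1.0 with DAPI as a nuclear stain. HCC1569 values were smoothed to correct for positional effects.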

TDF [2] = assay: as above
In short: as §1

TDF [3] = assay: H1.0 immunofluorescence intensity relative to DMSO (% of DMSO); higher = stronger H1.0 induction, active = 120 or more
In short: as §1

HCC1569 [4] = assay: H1.0 immunofluorescence intensity relative to DMSO (% of DMSO); higher = stronger H1.0 induction, active = 140 or more
In short: as §1
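Throughout, for H1.0 immunofluorescence intensity relative to DMSO: TDF is a line of transformed human dermal fibroblasts of mesenchymal origin.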
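Throughout, for cell number relative to DMSO: TDF denotes transformed human dermal fibroblasts of mesenchymal origin.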

SMILES	cell number (HCC1569 [1])	cell number (TDF [2])	H1.0 immunofluorescence intensity (TDF [3])	H1.0 immunofluorescence intensity (HCC1569 [4])
NC(=O)N1c2ccccc2CC(=O)c2ccccc21 [Oxcarbazepine]	103	108	93.7 (inactive)	110 (inactive)
Cl.Cl.OCCN1CCN(CCCN2c3ccccc3Sc3ccc(C(F)(F)F)cc32)CC1 [Fluphenazine dihydrochloride]	92.5	96.3	118 (inactive)	133 (inactive)
CC(=Cc1ccc(C(=O)O)cc1)c1ccc2c(c1)C(C)(C)CCC2(C)C	100.2 ± 0.57	106 ± 2.4	89.4 (inactive)	111 (inactive)
CNC(=C[N+](=O)[O-])NCCSCc1ccc(CN(C)C)o1.Cl [Ranitidine hydrochloride]	101	113	91.6 (inactive)	85.1 (inactive)
CCCCCCCCCCCCCCCCn1cc[n+](Cc2ccccc2)c1C.[I-] [eEF-2 Kinase Inhibitor, NH125]	36.6	38.9	152 (active)	101 (inactive)
CCC(=O)OC1(C(=O)SCF)C(C)CC2C3CC(F)C4=CC(=O)C=CC4(C)C3(F)C(O)CC21C (stereo not given)	98.9	105	86.8 (inactive)	116 (inactive)
O=c1[nH]c(=O)n(C2CC(O)C(CO)O2)cc1I (stereo not given) [Idoxuridine]	103	100	92.2 (inactive)	121 (inactive)
CN(C)C1C(=O)C(C(N)=O)=C(O)C2(O)C(=O)C3=C(O)c4c(O)ccc(Cl)c4C(O)C3CC12.Cl (stereo not given) [Demeclocycline hydrochloride]	96.2	96.5	99.7 (inactive)	104 (inactive)
CC(C)NCC(O)COc1cccc2ccccc12.Cl (racemic)	101	91.5	98.8 (inactive)	94.2 (inactive)
Cn1cnc2c(F)c(Nc3ccc(Br)cc3Cl)c(C(=O)NOCCO)cc21	105	91.8	93.3 (inactive)	98.8 (inactive)
Cn1c(=O)c(-c2c(Cl)cccc2Cl)cc2cnc(Nc3ccc(N4CCOCC4)cc3)nc21	52.7	21.9	154 (active)	88.3 (inactive)
CCN(CC)C(C)C(=O)N1c2ccccc2Sc2ccccc21.Cl (stereo not drawn) [10-(alpha-Diethylaminopropionyl)-phenothiazine hydrochloride]	93.7	99	98.5 (inactive)	85.9 (inactive)
O=C(Nc1ccccc1C(=O)Nc1ccc(CCO)cc1)c1ccc([N+](=O)[O-])cc1 [N-(4-(2-hydroxyethyl)phenyl)-2-(4-nitrobenzamido)benzamide]	82.4	90.9	101 (inactive)	144 (active)
COc1cc(C=Cc2ccccc2)oc(=O)c1 [5,6-Dehydrokawain]	104	97.5	99 (inactive)	92.6 (inactive)
COc1ccccc1N1CCN(CCCCNS(=O)(=O)c2cccc3c(N(C)C)cccc23)CC1.O=C(O)C=CC(=O)O [Cortexolone maleate]	85.1	99.8	117 (inactive)	131 (inactive)
N[C@@H](Cc1c[nH]c2ccc(O)cc12)C(=O)O [5-Hydroxy-L-tryptophan]	98.1	94.8	93 (inactive)	116 (inactive)
O=C(Nc1cccc2c(=O)cc(-c3nn[nH]n3)oc12)c1ccc(OCCCCc2ccccc2)cc1 [Pranlukast]	101	110	101 (inactive)	109 (inactive)
CCCCCC(O)C=CC=CCCCCCCCC(=O)O (stereo not given)	96	97.2	96.4 (inactive)	101 (inactive)
CN(C)CCOC(=O)COc1ccc(Cl)cc1.Cl [Centrophenoxine hydrochloride]	101	98.6	103 (inactive)	107 (inactive)
O=C1C=CC(=C2NC(c3ccncc3)=C(c3ccc(F)cc3)N2)C=C1	79.5 and 79.7	95.1 and 96.9	97.7 (inactive) and 97.1 (inactive)	125 (inactive) and 124 (inactive)
CCCCCCCCCCCCCC=CC(O)C(CO)NCCCCCCCC (stereo not given) [C8 Ceramine]	105	97	95.1 (inactive)	121 (inactive)
O=C(O)CCC(=O)c1ccc(-c2ccccc2)cc1 [Fenbufen]	101	103	92.2 (inactive)	119 (inactive)
CN1c2ccccc2C(=O)N2CCc3c([nH]c4ccccc34)C21 (stereo not given) [Evodiamine]	61.2	9.57	165 (active)	123 (inactive)
CCCCCCCOc1cc2c(cc1/C(C)=C/c1ccc(C(=O)O)cc1)C(C)(C)CCS2(=O)=O	96.9	101	88.9 (inactive)	102 (inactive)
O=C1NC(=O)C(c2ccccc2)(c2ccccc2)N1 [5,5-Diphenylhydantoin]	99.8	108	89.2 (inactive)	100 (inactive)

SMILES	cell number (HCC1569 [1])	cell number (TDF [2])	H1.0 immunofluorescence intensity (TDF [3])	H1.0 immunofluorescence intensity (HCC1569 [4])
CC1OC(Oc2c(-c3cc(O)c(O)c(O)c3)oc3cc(O)cc(O)c3c2=O)C(O)C(O)C1O (stereo not given) [Myricitrin]	103	101	94.8 (inactive)	83.5 (inactive)
Cc1ccc(OCCSc2ncccn2)c(Br)c1 [2-{[2-(2-bromo-4-methylphenoxy)ethyl]sulfanyl}pyrimidine]	100	105	94 (inactive)	107 (inactive)
CCCCCC=CCC=CCCCCCCCC(=O)O [Linoleic acid]	102	101	105 (inactive)	99.3 (inactive)
CC1C=CC=CC=CC=CC=CC=CC=CC(OC2OC(C)C(O)C(N)C2O)CC2OC(O)(CC(O)CC(O)C(O)CCC(O)CC(O)CC(=O)OC(C)C(C)C1O)CC(O)C2C(=O)O (stereo not given) [Amphotericin B]	97.4	89.9	105 (inactive)	83.9 (inactive)
Cl.Cl.Cl.NCCC1CCCC(CCN)N1 (stereo not given) [MDL 26,630 trihydrochloride]	104	105	93.7 (inactive)	85.3 (inactive)
Cl.Cl.Nc1nccc(-c2c(-c3ccc(F)cc3)ncn2C2CCCCC2)n1	80.6	92.2	79.8 (inactive)	130 (inactive)
Brc1c(Br)c(Br)c2n[nH]nc2c1Br [TBB - 4,5,6,7-Tetrabromobenzotriazole]	104	96.4	99.2 (inactive)	104 (inactive)
c1coc(CNc2ncnc3nc[nH]c23)c1 [Kinetin]	103	112	95.4 (inactive)	92.8 (inactive)
CCCCN1CCCC[C@H]1C(=O)Nc1c(C)cccc1C.Cl	104	107	96.8 (inactive)	108 (inactive)
O=C1Nc2cc(Br)ccc2C1=C1N=c2ccccc2=C1NO [(2'Z,3'E)-6-Bromoindirubin-3'-oxime]	54.7	61.4	118 (inactive)	171 (active)
CC1=C(C(=O)O)N2C(=O)C(NC(=O)C(N)c3ccccc3)C2SC1 (stereo not given) [Cephalexin hydrate]	104	111	102 (inactive)	96.5 (inactive)
CC(C)(O)CCC(O)C(C)(O)C1CCC2(O)C3=CC(=O)C4CC(O)C(O)CC4(C)C3CCC12C (stereo not given)	102	97	102 (inactive)	94.8 (inactive)
CN1C(C(=O)Nc2ccccn2)=C(O)c2sccc2S1(=O)=O [Tenoxicam]	100	87.8	95 (inactive)	93.3 (inactive)
OC1CCN2Cc3ccccc3N=C12 (stereo not given) [Vasicine]	102	105	98.7 (inactive)	89.7 (inactive)
NCCCCCC(=O)O [6-Aminohexanoic acid]	101	116	106 (inactive)	102 (inactive)
CCCCC(C)(O)CC=CC1C(O)CC(=O)C1CCCCCCC(=O)OC (stereo not given) [Misoprostol]	106	107	93.2 (inactive)	108 (inactive)
Cl.O=C(O)C1=CCCNC1 [Guvacine hydrochloride]	97.8	99.1	103 (inactive)	91.1 (inactive)
NC(=O)c1cccc(NC(=O)/C=C/c2c[nH]c3ccccc23)c1 [(E)-3-(3-(1H-indol-3-yl)acrylamido)benzamide]	97.9	103	88 (inactive)	118 (inactive)
CCC=CCC=CCC=CCCCCCCCC(=O)O [Linolenic acid]	104 ± 3.3	98.7 ± 9	101 (inactive)	97.6 (inactive)
CN1C2CCC1CC(OC(=O)c1c[nH]c3ccccc13)C2.Cl (stereo not given) [3-Tropanyl-indole-3-carboxylate hydrochloride]	103	112	93.4 (inactive)	112 (inactive)
CN(C)CCCCSC(=N)N.Cl.Cl	99.3	106	93.8 (inactive)	102 (inactive)
CCCCS(=N)(=O)CCC(N)C(=O)O (racemic) [DL-Buthionine-[S,R]-sulfoximine]	102	102	97.8 (inactive)	99.9 (inactive)
CCC1C(=O)OCC1Cc1cncn1C.Cl (stereo not given) [Pilocarpine.HCl]	102 ± 2.4	94.48 ± 0.24	97.6 (inactive)	102 (inactive)
CCC1=CC2CN(C1)Cc1c([nH]c3ccccc13)C(C(=O)OC)(c1cc3c(cc1OC)N(C)C1C(O)(C(=O)OC)C(OC(C)=O)C4(CC)C=CCN5CCC31C54)C2 (stereo not given) [Vinorelbine]	56.9 ± 1.3	9.75 ± 0.33	167 (active)	153 (active)
CCN(Cc1ccccc1)C(=O)Cn1c(=O)n(C)c2cnc(-c3ccccc3)nc21	75.1	17.6	156 (active)	123 (inactive)
